# About 7,900 targets were measured; listed, in parts, are those with a hit and a random draw of the rest. About 0.6% of all pairs of compound and target were hits. A number with no mark means an inactive call.
# Tests used:
# Experiment in all cases: log2 fold change, soluble protein after heating vs DMSO (PISA); higher = thermal stabilisation; K562 cells, 10 uM, 30 min; active = over 0.2 and 3.5 SD of the protein, either way, in both replicates (recomputed)
# [1] = compound: C1COCCN1CCN2C3=CC=CC=C3N=C2NC(=O)C4=CC(=CC=C4)[N+](=O)[O-] [IRAK-1-4 Inhibitor I]
# Summary of the method: (§1)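 Soluble protein was quantified by TMTpro 16plex LC-MS/MS after channel sums were equalised. It was obtained as the supernatant after 21,000xg for 90 min from pooled aliquots of K562 cells (2×10^6 cells/mL, 10 μM compound, 30 min) heated for 3 min across 48°C-58°C and extracted in PBS with 0.5% NP-40 at 4°C. Thermal stability values are relative to control samples and come from duplicates. They are given as log2 fold changes.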
# [2] = compound: C=CC(=O)N1CCC[C@@H](n2nc(-c3ccc(Oc4ccccc4)cc3)c3c(N)ncnc32)C1 [ibrutinib]
# Summary of the method: as §1
# [3] = compound: CC(=O)c1cnc2ccc(-c3cc(Cl)c(O)c(Cl)c3)nc2c1N[C@H]1CC[C@H](CN(C)C)CC1
# Summary of the method: as §1
# [4] = compound: CC(C)(C)Cn1c(N)nc2ccc(-c3[nH]c(C(C)(C)C)nc3-c3ccc(F)cc3)nc21 [ralimetinib]
# Summary of the method: as §1
# [5] = compound: CC(C)(O)CC(=O)NCCn1ccc2ncnc(Nc3ccc(Oc4cccc(C(F)(F)F)c4)c(Cl)c3)c21
# Summary of the method: as §1
# [6] = compound: CC(C)C1=C2N=C(C=C(N2N=C1)NCC3=CC=CC=C3)NCCCCCCN
# Summary of the method: as §1
# [7] = compound: CC(C)C[C@@H](C=O)NC(=O)[C@H](CC(C)C)NC(=O)[C@H](CC(C)C)NC(=O)OCc1ccccc1
# Summary of the method: as §1
# [8] = compound: CC(C)N(C[C@H]1O[C@@H](n2cnc3c(N)ncnc32)[C@H](O)[C@@H]1O)[C@H]1C[C@@H](CCc2nc3cc(C(C)(C)C)ccc3[nH]2)C1 [pinometostat]
# Summary of the method: as §1
# [9] = compound: CC1=C(C(CC(=O)N1)C2=CC=C(C=C2)C(F)(F)F)C(=O)NC3=C(C=C4C(=C3)C=NN4)F
# Summary of the method: as §1
# [10] = compound: CC1=C(C2=C(C=C1)C(=O)C3=CC=CC=C3N2CCCN)C
# Summary of the method: as §1
# [11] = compound: CC1=C(C=C(C=C1)NC(=O)C2=CC(=CC=C2)C(C)(C)C#N)NC3=CC4=C(C=C3)N=CN(C4=O)C
# Summary of the method: as §1
# [12] = compound: CC1=C(C=C(C=C1)NC(=O)C2=CC(=CC=C2)N(C)C)NC(=O)C3=CC=C(C=C3)O
# Summary of the method: as §1
# [13] = compound: CC1=CC=C(C=C1)SC2=C3C=C(SC3=CN=C2)C(=O)N
# Summary of the method: as §1
# [14] = compound: CC1=NC(=CC=C1)C2=C(N=C(N2)C(C)(C)C)C3=CC4=NC=CN=C4C=C3
# Summary of the method: as §1
# [15] = compound: CCCCN(Cc1ccc(C(=O)NO)cc1)C(=O)Nc1ccccc1 [Nexturastat A]
# Summary of the method: as §1
# [16] = compound: CCCS(=O)(=O)Nc1ccc(F)c(C(=O)c2c[nH]c3ncc(-c4ccc(Cl)cc4)cc23)c1F [vemurafenib]
# Summary of the method: as §1
# [17] = compound: CCCS(=O)(=O)Nc1ccc(F)c(C(=O)c2c[nH]c3ncc(Cl)cc23)c1F
# Summary of the method: as §1
# [18] = compound: CCCc1cc(C)[nH]c(=O)c1CNC(=O)c1cc(-c2ccnc(N3CCN(C)CC3)c2)cc2c1cnn2C(C)C
# Summary of the method: as §1
# [19] = compound: CCN(CC)Cc1ccc2cc(COC(=O)Nc3ccc(C(=O)NO)cc3)ccc2c1 [givinostat]
# Summary of the method: as §1
# [20] = compound: CCN(CCCOc1ccc2c(Nc3cc(CC(=O)Nc4cccc(F)c4)[nH]n3)ncnc2c1)CCOP(=O)(O)O [barasertib]
# Summary of the method: as §1
# Sequence of UniProt Q9Y4P1 (Q9Y4P1 whole entry, looked up): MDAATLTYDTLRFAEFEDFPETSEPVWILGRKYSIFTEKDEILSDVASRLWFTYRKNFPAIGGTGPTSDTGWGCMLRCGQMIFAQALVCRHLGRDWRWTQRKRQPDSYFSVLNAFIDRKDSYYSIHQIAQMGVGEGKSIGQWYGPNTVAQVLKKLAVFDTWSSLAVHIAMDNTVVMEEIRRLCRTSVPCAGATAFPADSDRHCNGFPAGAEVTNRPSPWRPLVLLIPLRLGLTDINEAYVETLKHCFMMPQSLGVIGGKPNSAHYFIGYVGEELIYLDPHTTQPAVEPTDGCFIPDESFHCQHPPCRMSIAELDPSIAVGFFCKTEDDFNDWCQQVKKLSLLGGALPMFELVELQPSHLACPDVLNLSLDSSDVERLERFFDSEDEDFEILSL
# Sequence of UniProt P56385 (P56385 whole entry, looked up): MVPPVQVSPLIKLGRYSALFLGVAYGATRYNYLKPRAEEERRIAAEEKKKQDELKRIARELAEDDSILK
# Sequence of UniProt Q93084 (Q93084 whole entry, looked up): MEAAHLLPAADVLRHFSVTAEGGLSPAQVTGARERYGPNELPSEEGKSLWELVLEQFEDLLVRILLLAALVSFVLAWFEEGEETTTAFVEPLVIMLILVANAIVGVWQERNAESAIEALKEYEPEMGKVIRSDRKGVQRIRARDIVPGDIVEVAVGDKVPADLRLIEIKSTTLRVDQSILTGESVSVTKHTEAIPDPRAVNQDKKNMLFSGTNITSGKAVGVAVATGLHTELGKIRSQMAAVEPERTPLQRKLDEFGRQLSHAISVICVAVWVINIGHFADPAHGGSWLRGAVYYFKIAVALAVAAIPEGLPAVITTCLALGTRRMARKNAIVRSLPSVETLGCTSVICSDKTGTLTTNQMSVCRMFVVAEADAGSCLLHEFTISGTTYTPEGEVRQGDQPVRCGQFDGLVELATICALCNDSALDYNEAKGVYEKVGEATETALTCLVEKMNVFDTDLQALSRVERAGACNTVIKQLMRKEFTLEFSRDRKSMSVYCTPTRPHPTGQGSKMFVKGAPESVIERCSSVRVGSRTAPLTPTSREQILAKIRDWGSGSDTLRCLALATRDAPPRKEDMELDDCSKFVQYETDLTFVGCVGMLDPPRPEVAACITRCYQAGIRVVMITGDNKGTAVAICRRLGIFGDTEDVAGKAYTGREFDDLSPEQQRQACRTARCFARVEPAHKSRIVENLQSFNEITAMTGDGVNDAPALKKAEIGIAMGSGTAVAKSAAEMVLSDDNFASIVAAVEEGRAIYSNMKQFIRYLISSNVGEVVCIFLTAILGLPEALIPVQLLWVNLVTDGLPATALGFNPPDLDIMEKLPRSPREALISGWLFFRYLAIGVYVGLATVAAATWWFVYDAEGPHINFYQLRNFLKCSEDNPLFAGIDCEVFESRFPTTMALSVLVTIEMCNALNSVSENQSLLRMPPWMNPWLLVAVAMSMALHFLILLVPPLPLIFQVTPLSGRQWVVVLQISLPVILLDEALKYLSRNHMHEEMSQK
# Sequence of UniProt O00468 (O00468 whole entry, looked up): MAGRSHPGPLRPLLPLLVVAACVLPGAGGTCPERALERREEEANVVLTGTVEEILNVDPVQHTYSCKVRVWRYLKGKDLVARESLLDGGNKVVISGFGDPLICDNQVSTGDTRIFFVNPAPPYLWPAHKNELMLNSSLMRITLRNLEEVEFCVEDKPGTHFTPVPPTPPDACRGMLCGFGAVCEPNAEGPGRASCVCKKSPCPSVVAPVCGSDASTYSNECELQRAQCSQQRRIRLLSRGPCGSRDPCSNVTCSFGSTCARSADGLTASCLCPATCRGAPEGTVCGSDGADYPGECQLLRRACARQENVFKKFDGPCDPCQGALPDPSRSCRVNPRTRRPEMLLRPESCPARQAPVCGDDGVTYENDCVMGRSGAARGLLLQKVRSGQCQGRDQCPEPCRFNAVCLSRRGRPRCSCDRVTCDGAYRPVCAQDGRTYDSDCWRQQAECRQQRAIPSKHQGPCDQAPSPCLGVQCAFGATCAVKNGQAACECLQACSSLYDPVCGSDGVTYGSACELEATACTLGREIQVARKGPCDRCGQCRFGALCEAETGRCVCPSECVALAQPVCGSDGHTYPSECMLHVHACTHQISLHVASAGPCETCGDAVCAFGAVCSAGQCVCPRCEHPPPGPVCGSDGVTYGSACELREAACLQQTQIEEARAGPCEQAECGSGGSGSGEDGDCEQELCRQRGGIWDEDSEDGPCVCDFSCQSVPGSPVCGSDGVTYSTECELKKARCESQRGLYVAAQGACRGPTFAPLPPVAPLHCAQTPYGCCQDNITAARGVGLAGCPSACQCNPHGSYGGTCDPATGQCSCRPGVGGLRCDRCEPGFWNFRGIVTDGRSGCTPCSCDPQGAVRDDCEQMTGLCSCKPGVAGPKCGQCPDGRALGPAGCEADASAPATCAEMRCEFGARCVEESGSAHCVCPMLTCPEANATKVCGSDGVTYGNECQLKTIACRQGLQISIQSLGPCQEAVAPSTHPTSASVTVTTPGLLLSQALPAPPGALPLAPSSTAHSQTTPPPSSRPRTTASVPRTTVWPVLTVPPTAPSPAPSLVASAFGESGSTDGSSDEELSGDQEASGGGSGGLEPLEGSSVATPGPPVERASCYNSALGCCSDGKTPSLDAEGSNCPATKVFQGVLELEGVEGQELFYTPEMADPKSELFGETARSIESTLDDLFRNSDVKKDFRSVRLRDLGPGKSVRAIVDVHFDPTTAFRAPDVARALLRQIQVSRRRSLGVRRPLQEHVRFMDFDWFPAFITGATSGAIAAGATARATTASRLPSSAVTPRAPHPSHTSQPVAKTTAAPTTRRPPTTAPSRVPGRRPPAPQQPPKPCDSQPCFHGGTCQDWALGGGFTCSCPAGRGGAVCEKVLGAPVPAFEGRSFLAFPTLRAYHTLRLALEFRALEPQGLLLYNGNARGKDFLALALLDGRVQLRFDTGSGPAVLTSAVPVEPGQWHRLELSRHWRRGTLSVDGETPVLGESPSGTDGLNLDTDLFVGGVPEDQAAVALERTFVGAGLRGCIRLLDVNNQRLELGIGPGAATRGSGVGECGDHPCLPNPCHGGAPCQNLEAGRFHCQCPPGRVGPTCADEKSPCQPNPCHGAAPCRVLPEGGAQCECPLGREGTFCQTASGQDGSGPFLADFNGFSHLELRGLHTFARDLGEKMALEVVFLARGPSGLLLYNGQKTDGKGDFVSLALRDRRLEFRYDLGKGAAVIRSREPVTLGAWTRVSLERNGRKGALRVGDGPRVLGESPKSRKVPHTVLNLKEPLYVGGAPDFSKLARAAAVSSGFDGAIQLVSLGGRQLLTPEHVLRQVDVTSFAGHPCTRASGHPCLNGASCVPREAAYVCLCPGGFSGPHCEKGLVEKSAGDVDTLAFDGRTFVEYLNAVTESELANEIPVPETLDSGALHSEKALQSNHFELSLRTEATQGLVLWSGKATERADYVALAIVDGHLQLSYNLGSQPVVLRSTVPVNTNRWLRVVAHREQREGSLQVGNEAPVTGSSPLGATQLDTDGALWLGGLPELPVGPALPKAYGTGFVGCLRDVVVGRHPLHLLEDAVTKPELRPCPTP
# Sequence of UniProt P42330 (P42330 whole entry, looked up): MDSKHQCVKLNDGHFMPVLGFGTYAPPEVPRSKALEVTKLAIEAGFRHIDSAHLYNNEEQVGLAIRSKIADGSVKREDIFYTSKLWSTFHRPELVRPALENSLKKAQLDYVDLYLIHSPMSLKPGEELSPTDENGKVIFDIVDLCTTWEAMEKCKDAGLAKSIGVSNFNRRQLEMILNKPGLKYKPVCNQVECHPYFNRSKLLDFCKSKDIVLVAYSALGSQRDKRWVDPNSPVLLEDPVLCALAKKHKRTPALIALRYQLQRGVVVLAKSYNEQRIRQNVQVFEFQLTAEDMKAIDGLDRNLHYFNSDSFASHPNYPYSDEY
# Sequence of UniProt Q7Z569 (Q7Z569 whole entry, looked up): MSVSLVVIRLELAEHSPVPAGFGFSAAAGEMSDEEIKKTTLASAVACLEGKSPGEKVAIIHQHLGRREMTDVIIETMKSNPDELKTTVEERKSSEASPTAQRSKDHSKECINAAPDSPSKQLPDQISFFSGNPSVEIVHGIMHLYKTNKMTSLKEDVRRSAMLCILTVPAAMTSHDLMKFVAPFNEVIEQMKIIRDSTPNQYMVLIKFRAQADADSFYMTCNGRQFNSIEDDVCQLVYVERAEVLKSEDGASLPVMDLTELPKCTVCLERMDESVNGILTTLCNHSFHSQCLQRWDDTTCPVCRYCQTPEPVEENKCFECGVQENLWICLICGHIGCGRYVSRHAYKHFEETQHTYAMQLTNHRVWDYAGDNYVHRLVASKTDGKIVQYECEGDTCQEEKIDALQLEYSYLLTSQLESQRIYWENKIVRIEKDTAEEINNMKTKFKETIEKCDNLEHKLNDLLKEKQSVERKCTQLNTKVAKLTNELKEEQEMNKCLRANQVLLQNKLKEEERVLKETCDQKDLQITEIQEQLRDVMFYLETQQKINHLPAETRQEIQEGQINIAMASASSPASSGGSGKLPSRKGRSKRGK
# Sequence of UniProt Q10589 (Q10589 whole entry, looked up): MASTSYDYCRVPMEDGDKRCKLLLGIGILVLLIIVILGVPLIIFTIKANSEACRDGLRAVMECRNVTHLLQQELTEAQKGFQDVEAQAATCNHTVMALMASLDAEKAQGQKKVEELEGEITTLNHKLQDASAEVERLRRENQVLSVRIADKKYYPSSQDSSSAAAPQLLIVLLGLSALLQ
# Sequence of UniProt P11766 (P11766 whole entry, looked up): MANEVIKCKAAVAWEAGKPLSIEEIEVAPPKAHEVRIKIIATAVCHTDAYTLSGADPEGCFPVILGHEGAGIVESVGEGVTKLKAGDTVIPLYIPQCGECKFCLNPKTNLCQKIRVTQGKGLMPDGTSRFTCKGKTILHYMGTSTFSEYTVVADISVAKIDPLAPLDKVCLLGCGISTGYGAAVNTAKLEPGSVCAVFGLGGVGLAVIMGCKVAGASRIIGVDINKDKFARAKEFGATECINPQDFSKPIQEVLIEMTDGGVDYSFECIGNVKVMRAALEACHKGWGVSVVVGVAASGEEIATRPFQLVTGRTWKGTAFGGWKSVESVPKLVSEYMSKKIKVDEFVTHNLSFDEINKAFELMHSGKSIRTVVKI
Target,log2 fold change [1],log2 fold change [2],log2 fold change [3],log2 fold change [4],log2 fold change [5],log2 fold change [6],log2 fold change [7],log2 fold change [8],log2 fold change [9],log2 fold change [10],log2 fold change [11],log2 fold change [12],log2 fold change [13],log2 fold change [14],log2 fold change [15],log2 fold change [16],log2 fold change [17],log2 fold change [18],log2 fold change [19],log2 fold change [20]
BST2 (UniProt Q10589),-0.004,0,-0.109,0.033,0.025,-0.108,0.12,-0.006,0.026,0.017,0.059,0.014,-0.003,-0.011,0.023,0,-0.029,-0.095,0.053,-0.097
ADK (UniProt P55263),0.08,0.034,0.184,0.246,-0.002,0.074,-0.058,0.016,-0.101,-0.001,0.03,-0.027,0,-0.011,-0.04,-0.013,-0.046,0.106,-0.076,-0.026
ARL3 (UniProt P36405),0.049,-0.01,-0.033,-0.042,-0.034,0.065,-0.057,-0.029,0.002,0.017,-0.016,0.018,0.016,0.025,-0.063,0.002,0.059,-0.033,0.005,-0.022
ATL2 (UniProt Q8NHH9),0.011,0.006,-0.058,-0.116,-0.087,0.054,-0.001,0.035,-0.016,0.169,0.022,-0.107,-0.013,0.029,0.037,-0.004,0.005,-0.104,0.023,0.019
ADH5 (UniProt P11766),0.038,0.011,0.014,-0.097,-0.02,0.05,-0.041,-0.05,0.01,0.019,0.004,0.008,0.043,0.009,-0.103,-0.007,0.008,-0.046,-0.01,-0.023
AKT1 (UniProt P31749),-0.014,-0.244,0.03,-0.023,0.01,-0.141,0.07,-0.051,-0.161,-0.038,0.118,-0.105,-0.035,0.019,0.145,-0.227,0.008,0.049,0.133,-0.03
ARAF (UniProt P10398),0.011,0.005,-0.13,0.097,-0.064,-0.056,0.021,0.043,-0.018,0.041,0.063,-0.049,-0.069,-0.007,0.003,0.064,0.123,0.019,0.029,0.074
ATG4B isoform 2 (UniProt Q9Y4P1),0.127,-0.038,-0.102,0.134,-0.194,-0.299,-0.137,-0.013,-0.031,0.114,-0.046,-0.287,0.218,-0.072,0.132,0.087,-0.02,0.031,0.126,0.126
AKR1C3 (UniProt P42330),0.072,-0.108,0.015,0.085,0.265,0.025,-0.149,-0.069,-0.064,-0.049,-0.034,-0.207,0.268,-0.007,0.022,-0.032,0.066,0.289,-0.003,0.014
AGRN (UniProt O00468),-0.205,0.09,-0.025,0.125,-0.022,0.156,-0.066,-0.005,0.078,0.014,-0.089,-0.294,-0.031,0.014,-0.051,-0.025,-0.072,0.024,-0.011,0.011
ADD2 (UniProt P35612),0.04,0.009,-0.172,-0.021,-0.004,0.042,-0.024,-0.015,0.01,0.029,-0.014,0.018,-0.01,0.002,0.026,-0.03,-0.002,0.01,-0.007,-0.011
AHSA1 (UniProt O95433),0.002,-0.043,-0.007,0,-0.022,-0.038,-0.008,-0.045,0.003,0,-0.014,0.006,0,0.062,-0.019,0.029,0.036,-0.024,-0.015,0.027
BRAP (UniProt Q7Z569),-0.032,-0.066,-0.018,0.16,-0.016,-0.11,-0.093,0.033,0.026,0.263 (active),0.057,0.075,0.023,0.029,-0.031,0.037,0.151,0.08,-0.081,0.08
ATP5ME (UniProt P56385),-0.003,-0.002,-0.019,-0.04,-0.044,0.031,0.011,-0.036,0.011,0.039,0.036,-0.037,0.031,0.011,-0.035,-0.003,-0.041,-0.041,0.027,0.007
ARFIP1 (UniProt P53367),-0.034,-0.117,-0.075,-0.104,-0.031,-0.011,-0.029,0.006,0.014,0.164,-0.031,0.042,0.022,-0.006,-0.081,-0.026,0.084,0.045,0.058,0.046
ATP2A3 isoform 2 (UniProt Q93084),0.038,-0.013,0.001,-0.023,0.018,-0.295 (active),-0.044,0.005,0.012,-0.009,-0.024,-0.001,-0.013,0.004,0,-0.004,0.032,0.042,-0.01,0.011

# From the supplement of paper PMC10849652
